About 4,300 (8.3%) of roughly 52,000 compounds were called active. Rule as the data show it: active = survival mostly below about 52% (no sharp cut-off); inactive = mostly above about 56%. The entries come from a sample that favours actives as a whole.
System: DeltatarO mutant
Assay: growth inhibition of S. aureus wild type versus tarO mutant, primary screen, teichoic acid synthesis inhibitors, RN4220, OD600 (AID 463173)
Conditions: OD600, 18 h, hits give low values, screened at 18.75 µg/mL (by protocol)

Row | SMILES | survival
1 | O=C(Nc1ccc2oc(-c3ccccc3F)nc2c1)c1ccccc1Cl | 49% (active)
2 | CCOC(=O)C1CCCN(S(=O)(=O)c2ccc3c(c2)N(C)C(=O)CC(=O)N3C)C1 (stereo not drawn) | 106% (inactive)
3 | Cc1ccc(-n2nc(CO)c(C(=O)NCCO)n2)cc1 | 82% (inactive)
4 | O=C(CCCn1c(=O)c2ccccc2n(Cc2cccc(F)c2)c1=O)NCc1ccccc1Cl | 74% (inactive)
5 | Cc1ccc(N2C(=O)C(CC(=O)Nc3ccccc3)N(CCC3=CCCCC3)C2=O)cc1 (stereo not drawn) | 67% (inactive)
6 | COc1ccc(S(=O)(=O)NCCS(=O)(=O)N2CCN(c3ccccc3)CC2)cc1C | 102% (inactive)
7 | CCc1ccc(-n2c(=O)c3c4c(sc3n(CC(=O)N3CCC(C)CC3)c2=O)CCC4)cc1 | 83% (inactive)
8 | Cc1ccc(C(=O)c2oc3ccccc3c2NC(=O)COc2ccccc2C)cc1 | 95% (inactive)
9 | COCCCNc1nc2c(-c3ccccc3)nnn2c2ccccc12 | 78% (inactive)
10 | CCCN(Cc1cccs1)C(=O)Nc1ccc(F)c(Cl)c1 | 58% (inactive)
11 | Cn1nc(C(=O)NCc2ccccc2)c2c1-c1ccccc1S(=O)(=O)C2 | 85% (inactive)
12 | O=C(c1ccc2c(=O)n(CCc3ccccc3)c(=O)[nH]c2c1)N1CCN(c2ccc(F)cc2)CC1 | 111% (inactive)
13 | Clc1ccc(CN2CCN(c3ncnc4sc5c(c34)CCCC5)CC2)cc1Cl | 107% (inactive)
14 | Cc1c(C(=O)N(C)C)sc2c1c(=O)n(-c1ccc(F)cc1)c(=O)n2Cc1ccccc1C#N | 76% (inactive)
15 | COc1ccc(-c2nc3ccccc3n3c(-c4ccccc4)c4c(=O)n(C)c(=O)n(C)c4c23)cc1 | 80% (inactive)
16 | COc1cc(C)ccc1OCCSc1nc2ccc(NC(=O)c3cccs3)cc2s1 | 72% (inactive)
17 | Cc1ccccc1-c1noc(CCC(=O)Nc2cccc(C)c2C)n1 | 88% (inactive)
18 | COc1ccc(CCNC(=O)c2cc3c(s2)-c2ccccc2OC3)cc1OC | 49% (inactive)
19 | O=c1c2ccccc2n(Cc2ccccc2Cl)c(=O)n1CCc1ccccc1 | 60% (inactive)
20 | CCOC(=O)Cc1c(C)nc2cc(C)nn2c1C | 98% (inactive)

Row | SMILES | survival
21 | CCC(=O)C1=C(c2ccccc2)N(C(=O)CC)n2c(nnc2C2CCCCC2)S1 | 55% (inactive)
22 | CCc1ccc(C2=CC(c3cccc(C)c3)n3c(nc4ccccc43)N2)cc1 (stereo not drawn) | 80% (inactive)
23 | N#Cc1c[nH]n2c(NC3CCCCC3)c(-c3ccccc3F)nc12 | 56% (inactive)
24 | COc1ccc(C(=O)Nc2ccc3nc4c(c(Nc5ccccc5OC)c3c2)CCCC4)c(OC)c1 | 48% (active)
25 | CCOc1ccccc1N(CC(=O)N1CCc2ccccc2C1)S(=O)(=O)c1ccccc1 | 37% (active)
26 | CCCCOc1ccccc1CC1C(=O)Nc2ccc(Br)cc21 (stereo not drawn) | 14% (active)
27 | Cc1[nH]c2ccccc2c1C1(O)C(=O)N(Cc2ccccc2Cl)c2ccccc21 (stereo not drawn) | 51% (inactive)
28 | COc1ccc(Cn2c(SCc3ccc(C(=O)NCc4cccs4)cc3)nc3cccnc32)cc1 | 63% (inactive)
29 | Cc1ccc(O)c(CNc2cccc3cccnc23)c1 | 79% (inactive)
30 | COc1cccc(CNC(=O)CSc2ccc(-c3sc(-c4ccccc4)nc3C)nn2)c1 | 26% (inactive)
31 | CCOc1ccc(-n2c(SCC(=O)NCc3ccco3)nc3c([nH]c4ccccc43)c2=O)cc1 | 37% (active)
32 | COc1ccc(NC(=O)c2ccco2)cc1NC(=O)COc1ccc(C)cc1C | 56% (inactive)
33 | COc1ccc(NC(=O)N(C(C)C)C2CCN(C(C)=O)CC2)c(OC)c1 | -2% (active)
34 | CC(C)c1ccc(NC(=O)N2CCN(c3ccc(Cl)c(Cl)c3)CC2)cc1 | 87% (inactive)
35 | CCCNC(=O)N1c2ccc(F)cc2CCC1C (stereo not drawn) | 87% (inactive)
36 | O=C(Nc1cccs1)Nc1ccc(F)cc1F | 83% (inactive)
37 | Cc1ccc(Cl)cc1N1CCN(C(=O)CCCCCn2c(=O)[nH]c3ccccc3c2=O)CC1 | 78% (inactive)
38 | CCOC(=O)c1ccccc1NC(=O)c1cnc(N2CCOCC2)c2ccccc12 | 90% (inactive)
39 | CCOC(=O)c1noc2ncn(CC(=O)Nc3ccccc3OC)c(=O)c12 | 118% (inactive)
40 | CC(C(=O)NCc1ccco1)N1C(=O)c2ccccc2C1=O (stereo not drawn) | 57% (inactive)

Row | SMILES | survival
41 | COc1ccc(Cl)cc1S(=O)(=O)N1CCN(C(=O)c2cc(-c3ccc(Br)cc3)n[nH]2)CC1 | 47% (active)
42 | CC(C)(Oc1ccc(Br)cc1)C(=O)Nc1cc(-c2nc3ccccc3[nH]2)ccc1Cl | 76% (inactive)
43 | Cc1cccc(N(C)c2ccc3cc(S(=O)(=O)N4CCCC4)ccc3n2)c1 | 96% (inactive)
44 | Cc1oc2ncn(C)c(=O)c2c1C(=O)NCCCN(Cc1ccccc1)C(C)C | 72% (inactive)
45 | CN(C)C(=O)COc1ccc(S(=O)(=O)c2ccc(OCC(=O)N(C)C)cc2)cc1 | 109% (inactive)
46 | CCCN1C(=O)c2[nH]nc(-c3ccc(F)cc3)c2C1c1ccc(O)c(OCC)c1 (stereo not drawn) | 51% (inactive)
47 | CCSc1oc(-c2ccco2)nc1S(=O)(=O)c1ccc(Br)cc1 | 54% (inactive)
48 | COC(=O)c1ccc(Cn2nc(-c3ccc(C)cc3)ccc2=O)cc1 | 133% (inactive)
49 | Cc1ccc(C(=O)N(Cc2ccco2)Cc2sccc2C)cc1 | 44% (inactive)
50 | CSc1ncc(C(=O)NCc2ccc(C)cc2)c(-c2ccccc2)n1 | 0% (active)
51 | Cc1nc2ccccc2n1CCc1nc2c3ccccc3nc(SCC(=O)Nc3ccc(Br)cc3F)n2n1 | 98% (inactive)
52 | Cc1cc(Nc2ccc(Br)c(C)c2)n2nc(-c3ccco3)nc2n1 | -5% (active)
53 | COc1cc(CN2CCc3nc(Nc4ccc5c(c4)OCCO5)ncc3C2)cc(OC)c1OC | 91% (inactive)
54 | CCOc1ccc(NC(=O)Cn2cc(S(=O)(=O)c3ccc(C)cc3)c(=O)c3cc(F)ccc32)cc1 | 74% (inactive)
55 | COc1ccc(-c2cc(=O)oc3c4c(ccc23)OCN(Cc2ccccc2)C4)cc1 | 82% (inactive)
56 | CS(=O)(=O)N1CCc2cc(C(=O)Nc3cccc(F)c3)ccc21 | 68% (inactive)
57 | Cc1ccc(-c2nn(CC(=O)Nc3cccc(C(F)(F)F)c3)c(=O)c3ccccc23)cc1 | 31% (active)
58 | Cc1ccc(CNc2cc(C)nc3nc(-c4ccc(C)cc4)nn23)cc1 | 69% (inactive)

Source: PubChem BioAssay AID463173 (ICCB-Longwood Screening Facility, Harvard Medical School, 2010)
